Experimental data published in PubChem BioAssay (EPA / NIEHS).
Results filed as inconclusive are left out. Active and inactive are the calls of the source. Rule for the calls: active = hit-call score of the fitted dose curve at least 0.9, where 1 is the maximum; inconclusive = response in the unintended direction; inactive = score below 0.9.

Test: ATG_M_06_TRANS: Attagene TRANS-FACTORIAL HepG2 Assay for M06 Transcription Factor (Internal Marker) (AID 2282983)
Conditions: HepG2 Attagene TRANS M06 internal marker reporter
Experimental: ATG_TRANS is a cell-based, multiplexed-readout assay that uses HepG2, a human liver cell line, with measurements taken at 24 hours after chemical dosing in a 24-well plate.ATG_M_06_TRANS is one of 30 assay component(s) measured or calculated from the ATG_TRANS assay. It is designed to make measurements of mRNA induction, a form of inducible reporter, as detected with fluorescence intensity signals by Reverse transcription polymerase chain reaction (RT-PCR) and Capillary electrophoresis technology.Data from the assay component ATG_M_06_TRANS was analyzed into 1 assay endpoint. This assay endpoint, ATG_M_06_TRANS, was analyzed in the positive analysis fitting direction relative to DMSO as the negative control and baseline of activity. Using a type of inducible reporter, measures of mRNA for gain-of-signal activity can be used to understand the background control at the transcription factor-level as they relate to the gene . Furthermore, this assay endpoint can be referred to as a secondary readout, because this assay has produced multiple assay endpoints where this one serves a background control function. To generalize the intended target to other relatable targets, this assay endpoint is annotated to the background measurement intended target family, where the subfamily is internal marker.
Human liver HepG2 cells are transiently transfected with multiple reporter transcription units (MRTUs) in 6-well plates using FuGene 6 reagent (Roche; 3 ml FuGene/1 mg DNA). The MRTU constructs are regulated by a cis-regulating element (promoter). […] A major difference between the CIS and TRANS system is that in CIS activities of endogenous TFs are measured, whereas the TRANS assay evaluates changes in activities of exogenous, chimeric NR-Gal4 proteins. […] At the end of 24 hour incubation, total RNA was isolated using TriZol reagent (Invitrogen). The isolated RNA is then reverse-transcribed using oligo(dT) primer and Mo-MLV reverse transcriptase (Invitrogen) with DNAse I (Ambion) treatment for 30 min. The one-tenth of the produced cDNA was amplified by PCR using Taq DNA polymerase (Invitrogen) and two reporter sequence-specific primers. The PCR products were fluorescently labeled by primer extension with 6-arboxyfluorescein (6-FAM) 5'-labeled reporter sequence-specific primer (2 min at 95 C, 20 s at 68 C and 10 min at 72 C) and these products were digested with 5U of HpaI (New England Biolabs) for 2h at 37 C. The fragments were purified using Qiaquick PCR columns (Qiagen), analyzed on an ABI 3130xL genetic analyzer (Applied Biosystems) with peak positions identified by using a set of X-rhodamine (ROX)-labeled MapMarker1000 molecular weight standards (BioVentures). The raw capillary electrophoresis data was processed using Attagraph software (Attagene).

outcome, inactive:
CCCCCCc1ccc(N)cc1
O=CC(F)(F)C(F)(F)C(F)(F)C(F)F
Cc1cc(Cc2cc(C)cc(C(C)(C)C)c2O)c(O)c(C(C)(C)C)c1
CCCCCCCCCC=CCC1CC(=O)OC1=O (stereo not given)
COc1cc(OC)nc(NC(=O)NS(=O)(=O)Nc2ccccc2C(=O)N(C)C)n1
O=C1OC(=O)C(F)(F)C1(F)F
O=P(O)(O)CCC(F)(F)C(F)(F)C(F)(F)C(F)(F)C(F)(F)C(F)(F)F
CC1COCc2cc3c(cc21)C(C)(C)C(C)C3(C)C (stereo not given)
CCCCCc1ccc(O)cc1
CC(C)(C)C1CCCCC1O (stereo not given)
C=CC(=O)OCCC(F)(F)C(F)(F)C(F)(F)C(F)(F)C(F)(F)C(F)(F)F
Oc1c(Cl)cc(Cl)cc1Sc1cc(Cl)cc(Cl)c1O
COCN(COC)c1nc(N(COC)COC)nc(N(COC)COC)n1
O=S(=O)(O)c1ccc2cc(O)ccc2c1
O=P(O)(O)CCC(F)(F)C(F)(F)C(F)(F)C(F)(F)C(F)(F)C(F)(F)C(F)(F)C(F)(F)F
CNNCc1ccc(C(=O)NC(C)C)cc1
O=C(CC(=O)C(F)(F)C(F)(F)C(F)(F)F)c1cccs1
C=CCOCC(CO)(CO)CO
C/C=C/C(=O)C1=C(C)CCCC1(C)C
Cc1ccc(S(=O)(=O)O)cc1
OCC1CCC(CO)CC1 (stereo not given)
CC1=NN(c2ccccc2)C(=O)C1
CC(C)(C)c1ccc(O)c(O)c1
c1cnc2c(c1)ccc1cccnc12
O=C1OC2(c3ccccc31)c1cc(I)c(O)c(I)c1Oc1c2cc(I)c(O)c1I
O=S(=O)(O)C(F)(F)C(F)(F)C(F)(F)C(F)(F)C(F)(F)C(F)(F)C(F)(F)C(F)(F)C(F)(F)C(F)(F)F
COC(=O)C(F)(F)C(F)(F)C(F)(F)F
Cc1ccccc1C(OCCN(C)C)c1ccccc1 (stereo not given)
NC(C(F)(F)F)C(F)(F)F
CCOC(C)=O
O=C1c2ccccc2C(=O)c2c(O)c(O)cc(O)c21
O=C1Cc2ccccc2N1c1c(Cl)cccc1Cl
CCCCC(CC)C(=O)OCCOCCOCCOCCOC(=O)C(CC)CCCC (stereo not given)
FC(F)(F)C(F)(F)C(F)(F)C(F)(F)I
CCCCCCC(C)(C)C(=O)O
Cc1[nH]nc2c1N=C(c1ccccc1Cl)c1cc([N+](=O)[O-])ccc1N2
CCC(=O)O
O=S(=O)(c1ccc(OCc2ccccc2)cc1)c1ccccc1O
CCC(C)c1ccccc1O (stereo not given)
CCC1CO1 (stereo not given)
